Where a name gives a salt, the structure may show the parent alone.
The compounds below were run on MDA-MB-468 (assay: phospho-S6 immunofluorescence (DAPI-normalised), per-plate z-score; higher = higher phospho-S6 signal (less pathway suppression)). Details: co-treatment: vehicle; 24 h.
Experimental: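 GPCR-targeted compound library (MedChemExpress HY-L006) tested on MDA-MB-468 PTEN-null TNBC cells in 384-well plates at 0.1, 1 or 10 uM, combined with vehicle, GDC0941 450 nM or lapatinib 1 uM, for 24 h. Phospho-S6 (S240/244) immunofluorescence normalised to DAPI and expressed as a per-plate z-score; values are the mean of biological triplicates.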

Compound	phospho-S6 immunofluorescence (z-score)
C(=C\c1ccccc1)/CN1CCN(C(c2ccccc2)c2ccccc2)CC1 [Cinnarizine] (compound 10 µM)	1.3
COc1cc2c(cc1OC)CN(C(=O)[C@@H](NCc1ccncc1)C(C)(C)C)CC2 (compound 10 µM)	-0.05
CCN(CC)CCNC(=O)c1cc(Cl)c(N)cc1OC [Metoclopramide (hydrochloride hydrate)] (compound 10 µM)	0.05
CN(C)CCOC(c1ccccc1)c1ccccc1 [Diphenhydramine (hydrochloride)] (compound 10 µM)	0.32
CNC(=O)c1cnn(-c2nc(N)c3ncn([C@@H]4O[C@H](CO)[C@@H](O)[C@H]4O)c3n2)c1 [Regadenoson] (compound 10 µM)	0.29
C[C@](N)(Cc1ccc(O)c(O)c1)C(=O)O (compound 10 µM)	-0.1
O=C(O[C@H]1CN2CCC1CC2)N1CCc2ccccc2[C@@H]1c1ccccc1 [Solifenacin (hydrochloride)] (compound 10 µM)	-1.36
C[C@H](Cc1cc2c(c(C(N)=O)c1)N(CCCO)CC2)NCCOc1ccccc1OCC(F)(F)F [Silodosin] (compound 10 µM)	0.57
CC(=O)N[C@H](Cc1ccc2ccccc2c1)C(=O)N[C@H](Cc1ccc(Cl)cc1)C(=O)N[C@H](Cc1cccnc1)C(=O)N[C@@H](CO)C(=O)N(C)[C@@H](Cc1ccc(O)cc1)C(=O)N[C@H](CC(N)=O)C(=O)N[C@@H](CC(C)C)C(=O)N[C@@H](CCCCNC(C)C)C(=O)N1CCC[C@H]1C(=O)N[C@H](C)C(N)=O [Abarelix] (compound 10 µM)	-0.38
C[C@@H](NCCCc1cccc(C(F)(F)F)c1)c1cccc2ccccc12 [Cinacalcet (hydrochloride)] (compound 10 µM)	-9.18
CNc1nc(NCc2ccc(NS(C)(=O)=O)cc2Cl)cc(-c2ccccn2)n1 (compound 10 µM)	-4.83
C[C@H](NC(=O)c1c(C(F)F)nn(C)c1Oc1cccc(C(F)(F)F)c1)c1ccc(C(=O)O)cc1 (compound 10 µM)	-0.56
CC[N+](CC)(CC)CCOc1cccc(OCC[N+](CC)(CC)CC)c1OCC[N+](CC)(CC)CC [Gallamine Triethiodide] (compound 10 µM)	0.47
CCCN(CCc1cccs1)C1CCc2c(O)cccc2C1 (racemic) [rac-Rotigotine (Hydrochloride)] (compound 10 µM)	-0.11
Cc1ccccc1N1CCN(CCc2nnc3n2CCCC3)CC1 [Dapiprazole (hydrochloride)] (compound 10 µM)	-0.32
CCCCc1oc2ccc(NS(C)(=O)=O)cc2c1C(=O)c1ccc(OCCCN(CCCC)CCCC)cc1 [Dronedarone] (compound 10 µM)	-9.98
CN(C)[C@@H]1CCc2[nH]c3ccc(NC(=O)c4ccc(F)cc4)cc3c2C1 (compound 10 µM)	-0.54
COCCCN1CCC(NC(=O)c2cc(Cl)c(N)c3c2OCC3)CC1 [Prucalopride] (compound 10 µM)	0.17
COc1ccccc1OCCNCC(O)COc1cccc2[nH]c3ccccc3c12 (stereo not given) [Carvedilol] (compound 10 µM)	-3.59
C=CCc1ccccc1OCC(O)CNC(C)C (stereo not given) [Alprenolol (hydrochloride)] (compound 10 µM)	1.12
CCCCCCCCOc1ccccc1C(=O)Nc1ccc(C(=O)OCC[N+](C)(CC)CC)cc1 [Otilonium (bromide)] (compound 10 µM)	0.94
C[C@H]1C[C@H]2[C@@H]3CCC4=CC(=O)C=C[C@]4(C)[C@@]3(F)[C@@H](O)C[C@]2(C)[C@@]1(O)C(=O)CO [Betamethasone] (compound 10 µM)	-0.96
N=C(N)N/N=C/c1c(Cl)cccc1Cl [Guanabenz (Acetate)] (compound 10 µM)	-0.2
NC[C@H](O)c1ccc(O)c(O)c1 [Norepinephrine (bitartrate monohydrate)] (compound 10 µM)	0.17
CCNC(=O)[C@@H]1CCCN1C(=O)[C@H](CCCN=C(N)N)NC(=O)[C@H](CC(C)C)NC(=O)[C@@H](C)NC(=O)[C@H](Cc1ccc(O)cc1)NC(=O)[C@H](CO)NC(=O)[C@H](Cc1c[nH]c2ccccc12)NC(=O)[C@H](Cc1cnc[nH]1)NC(=O)[C@@H]1CCC(=O)N1 [Alarelin (Acetate)] (compound 10 µM)	1

— the supplement of paper PMC7411640
